Results as given in PubChem BioAssay (EPA / NIEHS).
Activity calls are given as the source filed them. Rule for the calls: active = hit-call score of the fitted dose curve at least 0.9, where 1 is the maximum; inactive = score below 0.9.

Tests used:
Settings in all cases: mRNA level, 48 h; actives raise or lower the signal
[1] = read-out: Bcl-2 (BAD) gene, BAD (gene 572); assay: LTEA_HepaRG_BAD: Life Technologies and Expression Analysis (LTEA) Assay for Bcl-2 (BAD) gene using HepaRG (AID 2283469)
Method in brief: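 Differentiated HepaRG cells were exposed in duplicate in 0.5% DMSO for 48 h to eight-point half-log concentrations up to 100 uM. BAD mRNA was measured by Fluidigm TaqMan qRT-PCR, normalized to ACTB, GAPDH and POLR2A, and fitted bidirectionally against DMSO.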

[2] = read-out: Bcl-2 (BAX) gene, BAX (gene 581); assay: LTEA_HepaRG_BAX: Life Technologies and Expression Analysis (LTEA) Assay for Bcl-2 (BAX) gene using HepaRG (AID 2283470)
Method in brief: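 Differentiated HepaRG cells exposed 48 h in serum-free induction medium, eight half-log concentrations from 100 uM, in duplicate, 0.5% DMSO vehicle. BAX mRNA by TaqMan qRT-PCR, normalised to ACTB, GAPDH and POLR2A.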

[3] = read-out: adenosine kinase (ADK) gene, ADK (gene 132); assay: LTEA_HepaRG_ADK: Life Technologies and Expression Analysis (LTEA) Assay for adenosine kinase (ADK) gene using HepaRG (AID 2283471)
Method in brief: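 Read-out is ADK transcript level measured by qRT-PCR and normalised to three housekeeping genes. Cells are human HepaRG, dosed for 48 h at up to 100 uM in 0.5% DMSO. Gain or loss of signal is fitted against DMSO controls.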

[4] = read-out: Alpha-fetoprotein (AFP) gene, AFP (gene 174); assay: LTEA_HepaRG_AFP: Life Technologies and Expression Analysis (LTEA) Assay for Alpha-fetoprotein (AFP) gene using HepaRG (AID 2283472)
Method in brief: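 Differentiated human HepaRG cells exposed 48 h in serum-free induction medium, 8-point half-log series from 100 uM in 0.5% DMSO, duplicate. AFP mRNA by qRT-PCR, normalized to ACTB, GAPDH, POLR2A; bidirectional fit vs DMSO.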

BCL2L11 (gene 10018) = assay: LTEA_HepaRG_BCL2L11: Life Technologies and Expression Analysis (LTEA) Assay for Bcl-2 (BCL2L11) gene using HepaRG (AID 2283473)
Method in brief: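 Cells were plated, cultured 48 h, switched to serum-free induction medium, then dosed in duplicate for 48 h at eight half-log concentrations up to 100 uM. Lysates underwent RNA isolation and TaqMan qRT-PCR; gain or loss versus DMSO was fitted.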

[5] = read-out: Apolipoprotein A-V (APOA5) gene, APOA5 (gene 116519); assay: LTEA_HepaRG_APOA5: Life Technologies and Expression Analysis (LTEA) Assay for Apolipoprotein A-V (APOA5) gene using HepaRG (AID 2283474)
Method in brief: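 Human liver HepaRG cells are treated 48 h with test chemicals (100 uM top, half-log dilutions, 0.5% DMSO). APOA5 mRNA induction or loss is measured by qRT-PCR relative to vehicle.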

[6] = read-out: Apoptosis regulator Bcl-2 (Homo sapiens) (UniProt P10415); assay: LTEA_HepaRG_BCL2: Life Technologies and Expression Analysis (LTEA) Assay for Bcl-2 gene using HepaRG (AID 2283475)
Method in brief: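 Differentiated human HepaRG cells in serum-free induction medium exposed 48 h, in duplicate, to 8-point half-log series from 100 uM in 0.5% DMSO. BCL2 mRNA by qRT-PCR (TaqMan/Fluidigm), normalized to ACTB, GAPDH, POLR2A; bidirectional fit against DMSO.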

[7] = read-out: Bcl-2 (BID) gene, BID (gene 637); assay: LTEA_HepaRG_BID: Life Technologies and Expression Analysis (LTEA) Assay for Bcl-2 (BID) gene using HepaRG (AID 2283476)
Method in brief: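 Gene expression by qRT-PCR in HepaRG cells after 48 h exposure, duplicate wells, eight half-log concentrations topping at 100 uM in 0.5% DMSO. Normalized to ACTB, GAPDH, POLR2A; bidirectional fitting relative to DMSO.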

Caspase-3 (Homo sapiens) = Caspase-3 (Homo sapiens) (UniProt P42574); assay: LTEA_HepaRG_CASP3: Life Technologies and Expression Analysis (LTEA) Assay for cysteine-aspartic acid protease (CASP3) using HepaRG (AID 2283477)
Sequence of Caspase-3 (Homo sapiens) (P42574 whole entry, looked up): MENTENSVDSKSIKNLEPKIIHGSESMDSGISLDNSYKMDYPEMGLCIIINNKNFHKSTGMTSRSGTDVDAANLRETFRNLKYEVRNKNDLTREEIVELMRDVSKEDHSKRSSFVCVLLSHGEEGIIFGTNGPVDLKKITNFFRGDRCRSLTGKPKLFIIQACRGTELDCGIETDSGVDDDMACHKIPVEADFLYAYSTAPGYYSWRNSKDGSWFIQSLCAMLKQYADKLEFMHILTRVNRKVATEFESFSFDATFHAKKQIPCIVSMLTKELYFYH
Method in brief: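 In HepaRG liver cells dosed for 48 h at up to 100 uM (eight-point, duplicate), CASP3 expression changes are scored by qRT-PCR. Activity is fitted in both directions with 0.5% DMSO as baseline.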

[8] = read-out: Cytochrome P450 (CYP24A1), CYP24A1 (gene 1591); assay: LTEA_HepaRG_CYP24A1: Life Technologies and Expression Analysis (LTEA) Assay for Cytochrome P450 (CYP24A1) using HepaRG (AID 2283478)
Method in brief: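 Human liver HepaRG cultures receive each chemical for 48 h across an eight-point half-log series topping at 100 uM in 0.5% DMSO. Induction or suppression of CYP24A1 mRNA is scored relative to vehicle after housekeeping-gene normalization.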

[9] = read-out: cysteine-aspartic acid protease (CASP8), CASP8 (gene 841); assay: LTEA_HepaRG_CASP8: Life Technologies and Expression Analysis (LTEA) Assay for cysteine-aspartic acid protease (CASP8) using HepaRG (AID 2283480)
Method in brief: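 Differentiated HepaRG cells in serum-free induction medium, 48 h exposure, eight-point half-log series from 100 uM in 0.5% DMSO, duplicates. CASP8 mRNA by qRT-PCR, normalized to ACTB, GAPDH, POLR2A; bidirectional fit versus DMSO.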

[10] = read-out: Cytochrome P450 (CYP2B6), CYP2B6 (gene 1555); assay: LTEA_HepaRG_CYP2B6: Life Technologies and Expression Analysis (LTEA) Assay for Cytochrome P450 (CYP2B6) using HepaRG (AID 2283481)
Method in brief: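 Using 48 h treatment of HepaRG cells in serum-free induction medium, concentrations spanned half-log steps from 100 uM in 0.5% DMSO vehicle. CYP2B6 mRNA induction or loss is scored by qRT-PCR against DMSO.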

[11] = read-out: Cytochrome P450 2C19 (Homo sapiens) (UniProt P33261); assay: LTEA_HepaRG_CYP2C19: Life Technologies and Expression Analysis (LTEA) Assay for CYP2C19 using HepaRG (AID 2283482)
Method in brief: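 Human HepaRG liver cells received test chemicals for 48 h (highest 100 uM, half-log dilutions in 0.5% DMSO). CYP2C19 mRNA induction or loss is read by multiplexed qRT-PCR and fitted in both directions versus vehicle.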

CYP2C8 (gene 1558) = assay: LTEA_HepaRG_CYP2C8: Life Technologies and Expression Analysis (LTEA) Assay for CYP2C8 using HepaRG (AID 2283483)
Method in brief: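 Differentiated HepaRG cells in serum-free induction medium exposed 48 h in duplicate to 8 half-log concentrations from 100 uM in 0.5% DMSO. CYP2C8 mRNA by qRT-PCR normalized to ACTB, GAPDH, POLR2A; bidirectional fit versus DMSO.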

CYP2C9 (gene 1559) = assay: LTEA_HepaRG_CYP2C9: Life Technologies and Expression Analysis (LTEA) Assay for CYP2C9 using HepaRG (AID 2283484)
Method in brief: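 Differentiated human HepaRG cells in serum-free induction medium were exposed 48 h to chemicals in 8-point half-log series from 100 uM (0.5% DMSO), in duplicate. CYP2C9 mRNA was measured by qRT-PCR, normalized to ACTB/GAPDH/POLR2A, with bidirectional fitting versus DMSO.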

CYP2E1 (gene 1571) = assay: LTEA_HepaRG_CYP2E1: Life Technologies and Expression Analysis (LTEA) Assay for CYP2E1 using HepaRG (AID 2283485)
Method in brief: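 HepaRG cells, plated 48 h, then exposed 48 h in serum-free induction medium to eight half-log concentrations from 100 uM in 0.5% DMSO, duplicate. CYP2E1 mRNA by qRT-PCR, normalized to ACTB/GAPDH/POLR2A; bidirectional fit versus DMSO.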

CYP4A11 (gene 1579) = assay: LTEA_HepaRG_CYP4A11: Life Technologies and Expression Analysis (LTEA) Assay for CYP4A11 using HepaRG (AID 2283486)
Method in brief: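 Readout is CYP4A11 mRNA induction or suppression (qRT-PCR, ACTB/GAPDH/POLR2A normalization) in human HepaRG cells after 48 h chemical treatment, concentrations to 100 uM in 0.5% DMSO, fitted bidirectionally against vehicle.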

[12] = read-out: Cytochrome P450 3A4 (Homo sapiens) (UniProt P08684); assay: LTEA_HepaRG_CYP3A4: Life Technologies and Expression Analysis (LTEA) Assay for CYP3A4 using HepaRG (AID 2283487)
Method in brief: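 HepaRG, 48 h exposure, 8-pt CRC from 100 uM (half-log), 0.5% DMSO, duplicates; serum-free induction medium. Readout: CYP3A4 mRNA, qRT-PCR, ACTB/GAPDH/POLR2A normalization. Bidirectional fit vs DMSO.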

[13] = read-out: DNA damage-inducible transcript 3 (DDIT3), DDIT3 (gene 1649); assay: LTEA_HepaRG_DDIT3: Life Technologies and Expression Analysis (LTEA) Assay for DNA damage-inducible transcript 3 (DDIT3) using HepaRG (AID 2283488)
Method in brief: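 HepaRG cells, 48 h after plating, exposed 48 h in serum-free induction medium to 8 half-log concentrations up to 100 uM in 0.5% DMSO, in duplicate. DDIT3 mRNA measured by TaqMan qRT-PCR, normalized to ACTB, GAPDH and POLR2A. Fitted bidirectionally against DMSO.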

[14] = read-out: Pro-epidermal growth factor (Homo sapiens) (UniProt P01133); assay: LTEA_HepaRG_EGF: Life Technologies and Expression Analysis (LTEA) Assay for Epidermal growth factor (EGF) using HepaRG (AID 2283489)
Method in brief: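 EGF expression changes in human HepaRG cells are scored by bidirectional fitting relative to 0.5% DMSO controls. Chemicals are tested at eight half-log concentrations up to 100 uM for 48 h in serum-free induction medium.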

Measured: outcome

Sequence of Cytochrome P450 3A4 (Homo sapiens) (P08684 whole entry, looked up): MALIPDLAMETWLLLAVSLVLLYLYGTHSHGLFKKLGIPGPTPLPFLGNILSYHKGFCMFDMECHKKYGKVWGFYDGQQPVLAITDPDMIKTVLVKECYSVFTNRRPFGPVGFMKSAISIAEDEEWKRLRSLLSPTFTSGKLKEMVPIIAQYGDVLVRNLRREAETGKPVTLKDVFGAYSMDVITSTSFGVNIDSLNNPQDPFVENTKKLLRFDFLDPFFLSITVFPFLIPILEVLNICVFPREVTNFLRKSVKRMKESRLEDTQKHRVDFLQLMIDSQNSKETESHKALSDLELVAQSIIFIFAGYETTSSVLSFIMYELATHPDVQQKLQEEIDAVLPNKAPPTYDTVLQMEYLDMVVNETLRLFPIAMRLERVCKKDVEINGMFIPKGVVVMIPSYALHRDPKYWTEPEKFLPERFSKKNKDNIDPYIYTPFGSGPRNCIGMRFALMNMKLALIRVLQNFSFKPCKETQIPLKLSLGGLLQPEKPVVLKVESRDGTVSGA
Sequence of Cytochrome P450 2C19 (Homo sapiens) (P33261 whole entry, looked up): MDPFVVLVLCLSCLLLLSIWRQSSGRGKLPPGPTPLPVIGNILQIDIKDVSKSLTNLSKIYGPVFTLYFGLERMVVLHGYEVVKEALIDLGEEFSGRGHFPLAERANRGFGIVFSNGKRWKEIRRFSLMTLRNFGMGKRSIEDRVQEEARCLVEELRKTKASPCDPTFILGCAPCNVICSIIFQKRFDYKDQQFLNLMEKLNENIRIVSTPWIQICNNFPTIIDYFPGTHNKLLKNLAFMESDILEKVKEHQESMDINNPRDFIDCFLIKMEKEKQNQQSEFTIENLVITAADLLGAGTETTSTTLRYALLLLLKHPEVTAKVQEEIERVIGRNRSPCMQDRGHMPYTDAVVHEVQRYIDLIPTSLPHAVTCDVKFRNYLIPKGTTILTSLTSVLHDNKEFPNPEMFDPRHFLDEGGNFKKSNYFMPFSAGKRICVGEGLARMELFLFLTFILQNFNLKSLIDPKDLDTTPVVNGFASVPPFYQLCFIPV
Sequence of Apoptosis regulator Bcl-2 (Homo sapiens) (P10415 whole entry, looked up): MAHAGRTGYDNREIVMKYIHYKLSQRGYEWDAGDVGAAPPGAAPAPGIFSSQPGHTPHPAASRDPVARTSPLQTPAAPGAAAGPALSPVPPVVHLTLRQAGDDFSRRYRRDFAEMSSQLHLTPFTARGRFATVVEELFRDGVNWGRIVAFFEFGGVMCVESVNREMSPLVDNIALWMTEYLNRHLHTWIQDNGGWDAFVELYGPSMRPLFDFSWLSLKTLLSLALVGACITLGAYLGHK

O=C(O)c1ccc([N+](=O)[O-])cc1
inactive: all assays above
